“And” between values parts separate entries of the source, which are not always exact repeats. Equal entries are not always repeated. Inconclusive results are not listed. The source made the active and inactive calls. Unless noted, calls come from the whole dose curve; as a rule, active = well fitted curve in the direction sought with a large enough effect in the repeat runs; inconclusive = weak or mixed curves; inactive = no such curve, though single readings can be large; an effect the other way counts as inactive or inconclusive.

Test [1] in a line: qHTS assay to identify small molecule antagonists of the sonic hedgehog signaling (Shh) pathway (AID 1259369; calls by dose curve; note: nearly all actives have a fitted effect of over 45% in size; note: potency is the fitted concentration of half-maximal effect). An outline of the steps: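 Gli1 transcriptional reporter (firefly Luc) in NIH/3T3 background, conditioned-medium activated. 24hr exposure, luminescence endpoint.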
A short description of test [2]: qHTS assay to identify small molecule agonists of the androgen receptor (AR) signaling pathway in the presence of an antagonist - cell viability counter screen (AID 1259379). Note: nearly all actives have a fitted effect of over 25% in size. Note: potency is the fitted concentration of half-maximal effect. An outline of the steps: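 Counter screen for cell viability run in parallel with the AR agonist-mode luciferase assay. MDA-kb2 cells were co-treated with nilutamide (3.0uM final) and compounds, then incubated 16 hr at 37C, and CellTiter-Fluor fluorescence was measured.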
Background: Quantitative high-throughput screening tests each substance at several concentrations.

Test [3] is described as follows: qHTS assay to identify small molecule agonists of the estrogen receptor beta (ER-beta) signaling pathway - cell viability counter screen (AID 1259380). Note: nearly all actives have a fitted effect of over 30% in size. Note: potency is the fitted concentration of half-maximal effect. An outline of the steps:
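In this qHTS counter screen, HEK293T cells carrying an ER-beta/UAS beta-lactamase reporter, grown in 2% charcoal-stripped FBS, received compound for 16 hr; ATP-based CellTiter-Glo luminescence was then read after 30 min at room temperature.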

The target of test [4] is Androgen receptor (Homo sapiens) (UniProt P10275). In words: qHTS assay to identify small molecule agonists of the androgen receptor (AR) signaling pathway in the presence of an antagonist (AID 1259381; calls by dose curve; note: nearly all actives have a fitted effect of over 15% in size). In outline: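 AR antagonist background: nilutamide 3.0uM final. Cell line: MDA-kb2, MMTV-driven luciferase, responsive to both AR and GR. Exposure 16hr, 37C, no CO2; ONE-Glo luminescence.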
Sequence of Androgen receptor (Homo sapiens) (P10275 whole entry, looked up): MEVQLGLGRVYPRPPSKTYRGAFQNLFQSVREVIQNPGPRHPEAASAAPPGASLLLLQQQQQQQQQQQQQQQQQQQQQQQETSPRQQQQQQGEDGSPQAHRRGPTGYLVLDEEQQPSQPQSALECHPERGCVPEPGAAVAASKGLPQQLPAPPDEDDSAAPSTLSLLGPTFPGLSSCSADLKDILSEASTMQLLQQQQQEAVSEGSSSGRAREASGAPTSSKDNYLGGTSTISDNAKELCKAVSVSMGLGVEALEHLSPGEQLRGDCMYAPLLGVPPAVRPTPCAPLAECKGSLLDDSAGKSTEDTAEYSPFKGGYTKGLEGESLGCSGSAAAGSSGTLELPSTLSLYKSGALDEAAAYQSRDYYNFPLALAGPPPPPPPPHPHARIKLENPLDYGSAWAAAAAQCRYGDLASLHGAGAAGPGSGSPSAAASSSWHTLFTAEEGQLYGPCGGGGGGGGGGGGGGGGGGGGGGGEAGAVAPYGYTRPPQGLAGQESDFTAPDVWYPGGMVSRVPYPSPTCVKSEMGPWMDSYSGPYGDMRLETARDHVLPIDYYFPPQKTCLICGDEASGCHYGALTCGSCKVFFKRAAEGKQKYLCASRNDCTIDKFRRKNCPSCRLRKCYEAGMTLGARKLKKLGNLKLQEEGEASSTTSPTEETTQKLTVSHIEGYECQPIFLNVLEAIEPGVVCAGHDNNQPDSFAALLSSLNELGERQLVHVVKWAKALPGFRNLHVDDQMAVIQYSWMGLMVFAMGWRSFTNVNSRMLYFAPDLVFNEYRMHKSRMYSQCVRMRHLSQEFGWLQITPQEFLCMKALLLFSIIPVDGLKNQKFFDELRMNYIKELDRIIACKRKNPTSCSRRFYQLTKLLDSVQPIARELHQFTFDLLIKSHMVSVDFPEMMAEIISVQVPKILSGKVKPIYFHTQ

Test [5] in a line: qHTS assay to identify small molecule antagonists of the estrogen receptor beta (ER-beta) signaling pathway - cell viability counter screen (AID 1259382). Note: nearly all actives have a fitted effect of over 55% in size. Note: potency is the fitted concentration of half-maximal effect. In outline: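 HEK293T ER-beta-UAS-bla, 2% charcoal-stripped FBS; compounds + 1nM E2 16 hr 37C; CellTiter-Glo luminescence, 30 min RT.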
Test [6] has as its target Estrogen receptor (Homo sapiens) (UniProt P03372). In words: qHTS assay to identify small molecule agonists of the estrogen receptor alpha (ER-alpha) signaling pathway in the presence of an antagonist (AID 1259383; calls by dose curve; note: top concentration of the series differs between compounds; nearly all actives have a fitted effect of over 15% in size). An outline of the steps:
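ER-alpha agonism measured under antagonist challenge: 10.0nM ICI-182,780 (final) plus compound, 15 concentrations, 22hr, VM7Luc4E2 ERE-luciferase cells. Read by luminescence.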

Test [7] is described as follows: qHTS assay to identify small molecule agonists or antagonists of the thyroid stimulating hormone receptor (TSHR) signaling pathway - wild type cell line counter screen (AID 1259384; calls by dose curve). An outline of the steps: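 Counter screen in untransfected Hek293: compounds (15-point titration, triplicate) plus phosphodiesterase inhibitor Ro20-1724 added after 18 h plating; 30 min RT. Intracellular cAMP via competitive d2/cryptate immunoassay, 1 h incubation.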

The target in test [8] is Thyrotropin receptor (Homo sapiens) (UniProt P16473). Description: qHTS assay to identify small molecule antagonists of the thyroid stimulating hormone receptor (TSHR) signaling pathway (AID 1259385; calls by dose curve; note: nearly all actives have a fitted effect of over 20% in size). In outline: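 Antagonist mode: compound-treated TSHR-expressing HEK293 cells were stimulated with 1.5 ng/mL TSH (final) in presence of Ro20-1724 for 30 min at RT. HTRF cAMP detection after 1 h; each compound tested at 15 concentrations, triplicate.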
Sequence of Thyrotropin receptor (Homo sapiens) (P16473 whole entry, looked up): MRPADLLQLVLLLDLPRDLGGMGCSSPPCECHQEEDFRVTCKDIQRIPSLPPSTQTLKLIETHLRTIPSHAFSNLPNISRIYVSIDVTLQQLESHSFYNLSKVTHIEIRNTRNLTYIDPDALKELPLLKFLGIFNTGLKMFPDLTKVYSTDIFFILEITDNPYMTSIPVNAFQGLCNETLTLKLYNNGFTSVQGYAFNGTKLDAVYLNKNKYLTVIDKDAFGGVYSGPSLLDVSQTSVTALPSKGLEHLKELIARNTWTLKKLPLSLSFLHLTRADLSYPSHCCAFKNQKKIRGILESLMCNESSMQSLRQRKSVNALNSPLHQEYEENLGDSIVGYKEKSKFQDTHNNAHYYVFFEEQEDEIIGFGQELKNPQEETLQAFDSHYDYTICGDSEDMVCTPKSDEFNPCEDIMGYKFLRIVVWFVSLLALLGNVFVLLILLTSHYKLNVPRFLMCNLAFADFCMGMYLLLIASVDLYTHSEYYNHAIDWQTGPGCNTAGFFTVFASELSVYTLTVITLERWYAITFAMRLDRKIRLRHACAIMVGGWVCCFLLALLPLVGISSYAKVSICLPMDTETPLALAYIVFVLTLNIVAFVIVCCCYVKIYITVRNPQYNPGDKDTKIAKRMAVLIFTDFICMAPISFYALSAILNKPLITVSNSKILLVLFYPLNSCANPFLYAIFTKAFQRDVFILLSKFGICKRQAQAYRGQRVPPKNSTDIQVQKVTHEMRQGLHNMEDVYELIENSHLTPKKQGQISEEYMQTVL

Test [9] can be described thus: qHTS assay to identify small molecule agonists of the estrogen receptor alpha (ER-alpha) signaling pathway in the presence of an antagonist - cell viability counter screen (AID 1259386).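 Note: series mostly up to about 92 µM; cells exposed to compounds for 22 h at 37 °C before the viability read; nearly all actives have a fitted effect of over 30% in size.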 In outline:
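Steps: 5-day stripped-FBS culture; seed and incubate 24hr; add ICI-182,780 (10.0nM final); pin 15-point compound titration; incubate 22hr at 37C; add CellTiter-Fluor at 21hr; read fluorescence.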

Test [10] deals with Progesterone receptor (Homo sapiens) (UniProt P06401). Description: qHTS assay to identify small molecule agonists of the progesterone receptor (PR) signaling pathway (AID 1346784; calls by dose curve; note: nearly all actives have a fitted effect of over 30% in size). In outline: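 Seed PR-UAS-bla HEK 293T cells (2% charcoal-stripped FBS), incubate 6 hr at 37C; add compounds in DMSO, 16 hr at 37C; add LiveBLAzer B/G substrate, 2 hr RT; read fluorescence intensity.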
Sequence of Progesterone receptor (Homo sapiens) (P06401 whole entry, looked up): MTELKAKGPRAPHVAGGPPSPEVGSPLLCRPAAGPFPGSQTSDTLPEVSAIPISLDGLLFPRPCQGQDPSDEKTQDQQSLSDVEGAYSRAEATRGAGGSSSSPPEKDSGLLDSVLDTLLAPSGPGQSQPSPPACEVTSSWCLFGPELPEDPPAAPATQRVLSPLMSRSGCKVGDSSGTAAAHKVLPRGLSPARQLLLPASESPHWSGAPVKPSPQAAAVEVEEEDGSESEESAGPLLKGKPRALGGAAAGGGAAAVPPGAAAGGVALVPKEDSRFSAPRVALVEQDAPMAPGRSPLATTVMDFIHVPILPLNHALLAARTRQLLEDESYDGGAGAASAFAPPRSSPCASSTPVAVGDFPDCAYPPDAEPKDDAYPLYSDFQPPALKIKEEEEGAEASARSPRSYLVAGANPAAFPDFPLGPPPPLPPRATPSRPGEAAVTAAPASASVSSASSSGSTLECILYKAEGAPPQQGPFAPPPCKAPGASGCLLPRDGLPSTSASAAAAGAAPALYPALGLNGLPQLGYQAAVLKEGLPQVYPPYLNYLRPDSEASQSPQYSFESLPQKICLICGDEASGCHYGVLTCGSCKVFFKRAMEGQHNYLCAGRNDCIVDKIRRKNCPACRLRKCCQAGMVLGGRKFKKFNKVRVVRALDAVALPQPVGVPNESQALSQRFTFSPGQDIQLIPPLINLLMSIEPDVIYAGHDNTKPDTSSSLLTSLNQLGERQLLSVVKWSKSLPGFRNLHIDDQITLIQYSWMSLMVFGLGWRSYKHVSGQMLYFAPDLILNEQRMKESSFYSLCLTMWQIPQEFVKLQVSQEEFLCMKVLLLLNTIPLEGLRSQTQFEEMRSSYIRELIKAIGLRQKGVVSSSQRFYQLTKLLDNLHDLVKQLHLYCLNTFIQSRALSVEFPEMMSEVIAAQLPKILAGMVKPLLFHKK

For test [11] the target is unchanged. Description: qHTS assay to identify small molecule antagonists of the progesterone receptor (PR) signaling pathway (AID 1346795; active = well fitted inhibition curve with a large enough effect in the signal ratio in the repeat runs, not every such curve was filed as active; the % refers to the signal ratio; note: potency is the fitted concentration of half-maximal effect). In outline: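 Screening used a GripTite HEK293T line with PR-responsive UAS-beta-lactamase. Cells were challenged with compound in the presence of 1 nM R5020 final for 16 hr at 37C; B/G FRET substrate, 2 hr room temperature, fluorescence.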

Test [12] is described as follows: qHTS assay to identify small molecule antagonists of the progesterone receptor (PR) signaling pathway - cell viability counter screen (AID 1346798). Note: nearly all actives have a fitted effect of over 50% in size. Note: potency is the fitted concentration of half-maximal effect. An outline of the steps:
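Measures cytotoxicity in parallel with the PR antagonist reporter read: HEK293T PR-UAS-bla cells get compound and R5020 for 16 hr, and remaining viable cells are quantified by CellTiter-Glo luminescence.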

Test [13] is described as follows: qHTS assay to identify small molecule agonists of the progesterone receptor (PR) signaling pathway - cell viability counter screen (AID 1346799; calls by dose curve; note: nearly all actives have a fitted effect of over 45% in size; note: potency is the fitted concentration of half-maximal effect). An outline of the steps: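 Using the same plates as the PR reporter screen, HEK293T PR-UAS-bla cells received compounds for 16 hr at 37C and were then lysed with CellTiter-Glo; luminescence was read 30 min later at room temperature.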

Test [14] is described as follows: qHTS assay to identify small molecule antagonists of the TGF-beta/Smad signaling pathway - cell viability counter screen (AID 1346824). Note: nearly all actives have a fitted effect of over 50% in size. Note: potency is the fitted concentration of half-maximal effect. In outline: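 Cytotoxicity counter-screen run in the same wells as the beta-lactamase Smad reporter read: CellTiter-Glo luminescence after 30 min at room temperature. HEK 293T SBE-bla cells had 5 hr compound exposure at 37 C with TGF-beta1 (0.25 ng/mL stock).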

Test [15] in a line: qHTS assay to identify small molecule agonists of the TGF-beta/Smad signaling pathway - cell viability counter screen (AID 1346829). Note: nearly all actives have a fitted effect of over 45% in size. Note: potency is the fitted concentration of half-maximal effect. In outline:
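CellTiter-Glo luminescence readout; SBE-bla HEK 293T cells, overnight plating, compound 5 hr at 37 C/5% CO2, then bla substrate 2 hr RT, then CellTiter-Glo 30 min RT.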

Test [16] in a line: qHTS assay to identify small molecule agonists of the TGF-beta/Smad signaling pathway (AID 1346859; active = well fitted activation curve with a large enough effect in the signal ratio in the repeat runs, not every such curve was filed as active; the % refers to the signal ratio; note: series mostly up to about 77 µM). An outline of the steps: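 Beta-lactamase reporter activity downstream of Smad binding elements was measured in stably transfected HEK 293T cells; compounds were incubated for 5 hr, substrate for 2 hr at room temperature.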
Test [17] concerns the target Thyrotropin-releasing hormone receptor (Homo sapiens) (UniProt P34981). Description: qHTS assay to identify small molecule antagonists of the thyrotropin-releasing hormone receptor (TRHR) signaling pathway (AID 1346877; active = well fitted inhibition curve with a large enough effect in the repeat runs, not every such curve was filed as active; note: series mostly up to about 51 µM). An outline of the steps: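 Human TRHR in HEK293 cells; inhibition of the intracellular calcium rise triggered by 1 nM TRH was followed by fluorescence over 3 min. Compounds were run at 15 concentrations, three replicates each.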

The target is the same in test [18]. Description: qHTS assay to identify small molecule agonists of the thyrotropin-releasing hormone receptor (TRHR) signaling pathway (AID 1346891; calls by dose curve;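 note: HEK293 cells expressing TRHR with calcium dye readout; series mostly up to about 58 µM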). An outline of the steps: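 Overnight-plated (18 h, 37 °C, 5% CO2) TRHR-Hek293 cells; 2 h calcium dye at 37 °C; compound in DMSO; 3-min kinetic fluorescence read.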
Test [19] has as its target Estrogen receptor beta (Homo sapiens) (UniProt Q92731). Description: qHTS assay to identify small molecule antagonists of the estrogen receptor beta (ER-beta) signaling pathway (AID 1259378; active = well fitted inhibition curve with a large enough effect in the signal ratio in the repeat runs, not every such curve was filed as active; the % refers to the signal ratio). In outline: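 Antagonist mode: compounds added to beta-lactamase reporter HEK293T ER-beta-UAS cells stimulated with E2 (1nM final), 16 hr at 37C. LiveBLAzer B/G FRET substrate, 2 hours room temperature, fluorescence read-out.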

Sequence of Thyrotropin-releasing hormone receptor (Homo sapiens) (P34981 whole entry, looked up): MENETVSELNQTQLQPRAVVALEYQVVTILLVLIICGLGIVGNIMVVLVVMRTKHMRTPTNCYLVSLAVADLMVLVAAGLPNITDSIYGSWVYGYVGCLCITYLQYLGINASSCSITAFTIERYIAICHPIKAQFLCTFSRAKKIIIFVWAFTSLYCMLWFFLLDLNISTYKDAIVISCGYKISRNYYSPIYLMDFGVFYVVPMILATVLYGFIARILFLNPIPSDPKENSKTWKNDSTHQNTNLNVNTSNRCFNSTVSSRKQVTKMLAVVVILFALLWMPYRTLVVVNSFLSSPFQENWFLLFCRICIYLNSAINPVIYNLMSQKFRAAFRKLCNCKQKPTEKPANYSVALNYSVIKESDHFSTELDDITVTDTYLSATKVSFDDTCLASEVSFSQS
Sequence of Estrogen receptor (Homo sapiens) (P03372 whole entry, looked up): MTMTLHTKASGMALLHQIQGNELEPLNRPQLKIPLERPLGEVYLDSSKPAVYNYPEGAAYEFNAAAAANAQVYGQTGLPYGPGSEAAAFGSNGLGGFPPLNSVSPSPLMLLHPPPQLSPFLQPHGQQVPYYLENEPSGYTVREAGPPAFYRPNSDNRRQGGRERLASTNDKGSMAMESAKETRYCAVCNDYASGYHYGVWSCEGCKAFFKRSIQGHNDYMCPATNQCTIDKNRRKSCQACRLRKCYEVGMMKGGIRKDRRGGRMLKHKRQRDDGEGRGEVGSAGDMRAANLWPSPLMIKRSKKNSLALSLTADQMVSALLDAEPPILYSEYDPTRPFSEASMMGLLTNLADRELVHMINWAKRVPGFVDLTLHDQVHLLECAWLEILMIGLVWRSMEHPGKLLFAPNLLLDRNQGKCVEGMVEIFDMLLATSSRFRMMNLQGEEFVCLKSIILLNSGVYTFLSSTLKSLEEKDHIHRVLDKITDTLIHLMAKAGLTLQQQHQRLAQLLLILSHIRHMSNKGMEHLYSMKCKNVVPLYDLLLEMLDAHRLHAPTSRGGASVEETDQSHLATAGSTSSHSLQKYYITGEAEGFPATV
Sequence of Estrogen receptor beta (Homo sapiens) (Q92731 whole entry, looked up): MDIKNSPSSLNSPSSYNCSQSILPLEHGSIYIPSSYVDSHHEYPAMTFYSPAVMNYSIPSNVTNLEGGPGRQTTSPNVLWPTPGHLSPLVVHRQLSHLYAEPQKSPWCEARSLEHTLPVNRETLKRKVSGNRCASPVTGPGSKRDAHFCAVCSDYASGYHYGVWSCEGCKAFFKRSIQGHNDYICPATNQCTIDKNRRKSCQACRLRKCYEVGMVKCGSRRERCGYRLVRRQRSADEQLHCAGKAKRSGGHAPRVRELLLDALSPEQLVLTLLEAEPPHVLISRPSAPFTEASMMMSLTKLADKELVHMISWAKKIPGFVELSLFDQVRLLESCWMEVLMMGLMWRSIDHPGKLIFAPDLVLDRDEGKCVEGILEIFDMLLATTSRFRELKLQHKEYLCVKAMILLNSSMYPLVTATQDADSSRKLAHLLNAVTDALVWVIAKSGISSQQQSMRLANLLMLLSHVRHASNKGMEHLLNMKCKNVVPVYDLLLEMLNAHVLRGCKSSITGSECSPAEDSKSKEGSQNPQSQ

Turning to `CN1C(=O)CN=C(c2ccccc2)c2cc([N+](=O)[O-])ccc21`, the Potency result in test [1], in [2], in test [3], in test [4], in [5] and in test [6] was “inactive” each time. Moreover, the Potency entry in test [8], in test [9], in [10], in [11], in test [12] and in test [13] was “inactive” throughout. Further, the Potency entry in test [14], in [15] and in test [17] was “inactive” each time. For the same molecule, the call in [7], in test [16] and in [18] was inactive.

`CCOP(=S)(OCC)SCSc1cc(Cl)ccc1Cl`: the Potency entry in [1], in [2], in test [3], in test [5], in test [6] and in [8] was “inactive” each time. The Potency entry in test [9], in test [11], in test [13], in [14], in test [15] and in [17] was “inactive” in each case. For the same molecule, the outcome in test [7], in test [16] and in [18] was inactive.

As to `Nc1ccc2c(c1)Cc1ccccc1-2`, the Potency entry in test [1], in test [19], in [2], in [3], in test [5] and in test [6] was “inactive” in each case. Further, the Potency result in test [9], in test [10], in test [12], in test [13], in test [14] and in test [15] was “inactive” in each case. Besides, the Potency result in test [17] is “inactive”. In addition, the Potency in test [11] is 6.08 µM (active). In addition, the molecule was classed as inactive in test [16] and in test [18].

For the molecule `CCOc1cccc(C2(N3CCN(c4ccccc4)CC3)CCC(C)CC2)c1` (centres undefined), the Potency result in test [1], in test [2], in test [3], in test [5], in test [6] and in test [8] was “inactive” throughout. The Potency result in test [9], in test [10], in [11], in [13], in test [14] and in [15] was “inactive” each time. Further, the Potency entry in [17] is “inactive”. For the same molecule, the molecule was classed as inactive in test [16] and in test [18].

For the molecule `c1ccc2c(c1)sc1ccccc12`, the Potency result in test [1], in test [2], in test [3], in test [5], in test [6] and in [8] was “inactive” each time. Also, the Potency result in test [10], in [11], in test [12], in test [13], in test [14] and in test [15] was “inactive” in each case. In addition, the Potency entry in test [17] was “inactive”. The call in [7], in test [16] and in test [18] was inactive.

In the case of `C[N+]1(CCF)[C@@H]2CC[C@H]1CC(OC(=O)C(O)(c1ccccc1)c1ccccc1)C2` (some centres undefined), the Potency entry in test [1], in test [2], in [3], in test [5], in [6] and in test [8] was “inactive” throughout. Further, the Potency entry in test [9], in [11], in test [12], in [14], in test [15] and in test [17] was “inactive” in each case. Besides, the result in test [7], in test [16] and in test [18] was inactive.

`CCCCCCCCCCCC[N+](C)(C)CCOc1ccccc1`: the Potency in [1] is 3.44 µM (active) and 473 nM (active); in test [2], 68.6 µM (active); in test [3] it was 21.7 µM (active) and 11.9 µM (active); in test [5], 19.3 µM (active) and 15 µM (active); in [12], 54.5 µM (active) and 13.3 µM (active); in test [13] it was 24.3 µM (active) and 23.7 µM (active). For the same molecule, the Potency is 43.7 µM (active) in [14]; 55 µM (active) and 26.8 µM (active) in test [15]. For the same molecule, the Potency entry in test [6], in [8], in test [10] and in test [17] was “inactive” throughout. Moreover, the result in test [7] and in [18] was inactive.

These data come from PubChem BioAssay (Tox21).
